{
  "source": "PubChem BioAssay (NCI)",
  "note": "About 83,000 compounds went through this panel and 20% of them were active in at least one assay; those are over-represented in the sample as a whole.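 96-well plates, one dose, 48 hours. Percent growth reported; active if below 10.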 Activity calls are given as the source filed them.",
  "data": [
    {"system": "NCI-H226 lung", "assay": "NCI-60 one-dose screen, 48 h (100 = growth as untreated, 0 = no growth, -100 = all killed)", "details": "10 µM unless noted", "procedure": "Growth inhibition of the NCI-H226 human Non-Small Cell Lung tumor cell line is measured as a screen for anti-cancer activity. Cells are grown in 96 well plates and exposed to the test compound for 48 hours. Compounds are tested at a single concentration, which is 10^-5 M for most compounds. The reported endpoint is percent growth (GI% or GIPRCNT), where numbers from 0 - 100% represent growth inhibition, and numbers from -100% - 0 represent cell death. For example, a value of 40 represents 60% growth inhibition. A value of 0 means no net growth occurred over the course of the experiment. A value of -40 indicates 40% of cells at the beginning of the experiment died by the end of the experiment. A value of -100 means all cells are dead at the end of the experiment.\nNCI-60 Human Tumor Cell Lines Screen was performed using the standard one-dose NCI protocol, which is described in more detail at https://dtp.cancer.gov/discovery_development/nci-60/default.htm.\nCompounds with GIPRCNT values below 10 were considered active. Activity score was based on GIPRCNT using the following formula: […]\nScore is 0 for GIPRCNT values of 100 or above, 50 for GIPRCNT values of 0, and 100 for GIPRCNT values of -100.", "values": [
      {"smiles": "CC(=O)Nc1ccc(C(=O)COc2ccc(/C=C3\\CCc4ccccc4C3=O)cc2)cc1", "growth": "94.8% (inactive)"},
      {"smiles": "CCOc1cc(/C=C/C(=O)CC(=O)/C=C/c2ccc(OC(=O)CNc3nc4ccc(OC)cc4s3)c(OCC)c2)ccc1OC(=O)CNc1nc2ccc(OC)cc2s1", "growth": "64.5% (inactive)"},
      {"smiles": "O=C(NCCNC(=O)Oc1cccc2ccccc12)Oc1cccc2ccccc12", "growth": "79% (inactive)"},
      {"smiles": "O=C1NC(=S)S/C1=C\\c1cc(Br)ccc1O", "growth": "91.4% (inactive)"},
      {"smiles": "CCOc1cc(CCNS(=O)(=O)c2ccc(C)cc2)c(C(C)=O)cc1OCC", "growth": "81% [100 µM] (inactive)"},
      {"smiles": "CNc1nc(NC2CCCC2)nc(Sc2ccc(OC)cc2)n1", "growth": "46.4% [100 µM] (inactive)"},
      {"smiles": "O=C(NC1CCS(=O)(=O)C1)c1ccc(C(=O)c2ccccc2)cc1", "note": "(stereo not given)", "growth": "94.5% (inactive)"},
      {"smiles": "COc1cccc(N2CCN(c3cccc(C)n3)CC2)c1", "growth": "105% (inactive)"},
      {"smiles": "COc1cnc2c(c1)C(=O)c1c-2n(CCCN2CCNCC2)c(=O)c2cc(F)ccc12", "growth": "-57.6% (active)"},
      {"smiles": "COP(=O)(OC)C(c1ccc(O)cc1)(c1ccc(O)cc1)c1ccc(O)cc1", "growth": "99.7% (inactive)"},
      {"smiles": "Cc1ccc(C2=Nc3c(ccc4c(C)c(C)c(=O)oc34)OC2)cc1", "growth": "101% (inactive)"},
      {"smiles": "COc1ccc(C2=NN(C=O)C(c3cccc(Nc4ccnc5cc(Cl)ccc45)c3)C2)cc1", "note": "(stereo not given)", "growth": "39.7% (inactive)"},
      {"smiles": "COc1ccc(-c2nc3sc4c(c3c(=O)[nH]2)CCCCCC4)cc1", "growth": "86.5% (inactive)"},
      {"smiles": "O=C(Nc1ccc2c(c1)C(=O)c1ccccc1-2)c1ccccc1", "growth": "97.6% (inactive)"},
      {"smiles": "C=C(CN1CCc2c([nH]c3ccccc23)C1)c1ccc(C(=O)Nc2ccon2)cc1", "growth": "92.7% (inactive)"},
      {"smiles": "O=c1[nH]c(N2CCC(Cc3ccccc3)CC2)nc2sc3c(c12)CCCC3", "growth": "92.3% (inactive)"},
      {"smiles": "Cc1csc(C#Cc2cncc(O)c2)n1", "growth": "109% (inactive)"},
      {"smiles": "Cc1cc(Cl)ccc1Nc1nc(C(F)(F)F)ccc1C(=O)N/N=C/c1ccc(Cl)cc1", "growth": "7.79% (active)"},
      {"smiles": "COc1cc(C2=NN(C=O)C(c3cccc(Nc4ccnc5cc(Cl)ccc45)c3)C2)cc(OC)c1OC", "note": "(stereo not given)", "growth": "68.9% (inactive)"},
      {"smiles": "CC(C)C[C@H](NC(=O)/C=C/Cn1ccc2ccccc2c1=O)B(O)O", "growth": "-15.5% (active)"},
      {"smiles": "Nc1ccc(Oc2c(F)c(F)c(Oc3ccc(N)cc3)c(F)c2F)cc1", "growth": "104% (inactive)"},
      {"smiles": "COc1cc(C2CC(c3ccc(C)cc3)=NN2C=O)ccc1OCCN(C)C", "note": "(stereo not given)", "growth": "86.4% (inactive)"},
      {"smiles": "C[C@]12CCC(=O)C=C1CCC1C2[C@@H](O)C[C@@]2(C)C1CC[C@]2(O)C(=O)COC(=O)CCC(=O)O", "note": "(stereo not given in full)", "growth": "77.4% (inactive)"},
      {"smiles": "COc1cc(/C(Cl)=C/C=C/C(=O)c2c(C)[n+]([O-])c3ccc(Cl)cc3[n+]2[O-])cc(OC)c1OC", "growth": "54.3% (inactive)"},
      {"smiles": "O=C1C=CC(=O)N1c1ccccn1", "growth": "108% (inactive)"},
      {"smiles": "CN1C(=O)C(C2=NN(C=O)C(c3ccc(F)cc3)C2)C(=O)N(C)C1=O", "note": "(stereo not given)", "growth": "85.2% (inactive)"},
      {"smiles": "COc1cc(/C=C2\\CN(C)CC3=C2Nc2nc(SC)[nH]c(=O)c2C3c2cc(OC)c(OC)c(OC)c2)cc(OC)c1OC", "note": "(stereo not given)", "growth": "72.1% (inactive)"},
      {"smiles": "Oc1c(N=Nc2nn[nH]n2)ccc2ccccc12", "growth": "81.4% (inactive)"},
      {"smiles": "COc1cnc2c(c1)C(=O)c1c-2n(CCCN2CCCC2)c(=O)c2cc(F)ccc12", "growth": "-81.2% (active)"},
      {"smiles": "COc1cccc2c1C(=O)c1c(O)c3c(c(O)c1C2=O)C[C@@](O)(C(C)=O)C[C@@H]3O[C@H]1C[C@H](N)[C@H](O)[C@H](C)O1", "growth": "-33.1% (active)"},
      {"smiles": "CCCCc1ccc(C(N)=O)nc1", "growth": "86.5% (inactive)"},
      {"smiles": "CCCCCCCCCCCCCCCCNC(=O)Nc1ccc2ccccc2c1", "growth": "108% (inactive)"},
      {"smiles": "CCOC(=O)c1sc(NC(=O)COc2cccc(/C=C3\\CCc4cc(OC)ccc4C3=O)c2)nc1C", "growth": "85.2% (inactive)"},
      {"smiles": "O=C(COc1cccc(/C=C2\\Cc3ccccc3C2=O)c1)c1ccc(Cl)cc1", "growth": "105% (inactive)"},
      {"smiles": "c1ccc(COc2ccc(Nc3ncnc4c3cnn4-c3ccccc3)cc2)cc1", "growth": "103% (inactive)"},
      {"smiles": "C1=C(Cc2ccccc2)n2cnc3ncnc(c32)S1", "growth": "53.7% (inactive)"},
      {"smiles": "O=C(CNC(=O)c1cccc2ccccc12)Nc1ccccc1Cc1ccccc1", "growth": "72.3% [5 µM] (inactive)"},
      {"smiles": "C[C@@H]1C[C@@H]([C@@H](CC2CC(=O)NC(=O)C2)OC(=O)CC(=O)c2ccccc2)C(=O)[C@@H](C)C1", "growth": "4.07% (active)"},
      {"smiles": "CN(C)c1ncnc2c1ncn2C1CCCCO1", "note": "(stereo not given)", "growth": "98.5% (inactive)"},
      {"smiles": "CCCCCc1c(C)[nH]c(/C=C2\\N=C(c3ccc[nH]3)C=C2Oc2ccc(Cl)cc2)c1C", "growth": "11.9% [100 µM] (inactive)"}
    ]}
  ]
}
